Data from PubChem BioAssay (NCATS).
Inconclusive results are not listed. A call without a number means that no potency is given here. Activity calls are given as the source filed them. Calls come from the whole dose curve; as a rule, active = well fitted curve in the direction sought with a large enough effect; inconclusive = small, poorly fitted or top-dose-only effect, or another doubt; inactive = no such curve, though single readings can be large; an effect the other way counts as inactive or inconclusive.

How the values were obtained:
[1] = biological target: Calcium and integrin-binding protein 1 (Homo sapiens) (UniProt Q99828); experiment: Primary qHTS for Identification of Calcium Integrin Binding Protein 1 (CIB1) Competitor (AID 1508620); settings: CIB1-GST / FITC-alphaIIb peptide fluorescence polarization; series mostly up to 57.7 µM;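 note: GST tagged CIB1 binding a fluorescein labelled alphaIIb integrin peptide tracer; top concentration of the series differs between compounds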
How it was run: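 Fluorescence polarization competition: CIB1-GST (1 uM final) preincubated with compound 15 min at room temperature, then FITC-labeled alphaIIb peptide (100 nM final) added for another 15 min. Polarization read at Ex 480/Em 540.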

[2] = Primary qHTS for small molecule stabilizers of the endoplasmic reticulum resident proteome: Secreted ER Calcium Modulated Protein (SERCaMP) assay (AID 1508630); settings: SH-SY5Y GLuc-SERCaMP (Gaussia luciferase released on ER calcium loss) secretion, thapsigargin, luminescence; series mostly up to 38.4 µM
How it was run: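 The SH-SY5Y reporter protocol was run at 3 concentrations up to 38.3 uM (primary) or 11 concentrations (follow-up): 16 h compound, 100 nM thapsigargin for 4 h, then extracellular luciferase luminescence.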

Chain of Calcium and integrin-binding protein 1 (Homo sapiens) (Q99828 whole entry, looked up): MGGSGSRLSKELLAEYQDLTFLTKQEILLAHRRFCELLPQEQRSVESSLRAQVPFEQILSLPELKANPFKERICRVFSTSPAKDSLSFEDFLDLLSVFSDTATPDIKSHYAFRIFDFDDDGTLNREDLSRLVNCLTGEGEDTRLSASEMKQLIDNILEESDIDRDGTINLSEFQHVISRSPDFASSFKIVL

Structure (SMILES) | Potency [1] | Potency [2]
CON=C(C(=O)N[C@@H]1C(=O)N2C(C(=O)OCOC(=O)C(C)(C)C)=C(C=Cc3scnc3C)CS[C@H]12)c1csc(N)n1 | inactive | inactive
CCC(=O)O[C@]1(C(=O)CO)CC[C@H]2[C@@H]3CCC4=CC(=O)CC[C@]4(C)[C@@H]3CC[C@@]21C | inactive | inactive
COc1ccc(-c2coc3cc(O)ccc3c2=O)cc1 | inactive | inactive
CC(=O)Nc1ccc([C@H](C)C(=O)Nc2ncc(C(C)C)s2)cc1 | inactive | inactive
COc1cc(N2CCC(N3CCN(C)CC3)CC2)ccc1Nc1ncc(Cl)c(Nc2ccccc2S(=O)(=O)C(C)C)n1 | inactive | inactive
CCC(CC)[C@H](NC(C)=O)[C@@H]1[C@H](O)[C@@H](C(=O)O)C[C@@H]1N=C(N)N | inactive | inactive
CCOC1OC(=O)C[C@H]1NC(=O)[C@@H]1CCCN1C(=O)[C@@H](NC(=O)c1ccc(N)c(Cl)c1)C(C)(C)C (stereo not given in full) | inactive | inactive
CC1CCC(C(=O)N(c2cc(C#CC(C)(C)C)sc2C(=O)O)C2CCC(O)CC2)CC1 (stereo not given) | inactive | inactive
O=c1c(-c2ccc(O)cc2)coc2cc(O[C@@H]3O[C@H](CO)[C@H](O)[C@H](O)[C@H]3O)ccc12 | inactive | inactive
CCOC(CN1C(=O)[C@](CC(=O)Nc2ccc(C)cc2)(NC(=O)Nc2ccc(C)cc2)c2ccccc21)OCC | inactive | inactive
O=c1cc(-c2cccc3c2Sc2ccccc2S3)oc(N2CCOCC2)c1 | inactive | inactive
C[C@]12CC[C@@H]3c4ccc(O)cc4CC[C@H]3[C@H]1C[C@@H](O)[C@H]2O | inactive | inactive
O=c1cc(N2CCOCC2)oc2c(-c3cccc4c3sc3ccccc34)cccc12 | inactive | inactive
CC1(C)CCC[C@@]2(C)[C@@H]1CC[C@@]1(C)OC(=O)C[C@H]21 | inactive | inactive
COc1ccc(-n2c(C)c([N+](=O)[O-])c3ccc(O)cc32)cc1 | inactive | inactive
O=C(O)c1ccc(-c2cc3cccnc3c(-c3ccc4nonc4c3)n2)cc1 | inactive | inactive
C=C1C(=O)OC(CCCCCCCC)C1C(=O)O (stereo not given) | inactive | inactive
O=c1cc(CN2CCOCC2)occ1OCCCCCSc1ccnc2cc(C(F)(F)F)ccc12 | inactive | inactive

Structure (SMILES) | Potency [1] | Potency [2]
CC=CC(=O)N(CC)c1ccccc1C | inactive | inactive
CC(C)(C)OC(=O)N[C@H]1CCCCCC=C[C@@H]2C[C@@]2(C(=O)NS(=O)(=O)C2CC2)NC(=O)[C@@H]2C[C@@H](OC(=O)N3Cc4cccc(F)c4C3)CN2C1=O | inactive | inactive
O=C(NCc1ccncc1)C12C[C@H]3C[C@@H](C1)CC(c1ccc(Cl)cc1)(C3)C2 | inactive | inactive
c1ccc2c(Cc3c[nH]c4ccccc34)c[nH]c2c1 | inactive | inactive
CC=CCC=CCCC(=O)[C@H]1O[C@@H]1C(N)=O | inactive | inactive
CC(C)C(=O)Oc1ccc(CO)cc1[C@H](CCN(C(C)C)C(C)C)c1ccccc1 | inactive | inactive
CCOC(=O)O[C@]1(C(=O)OCCl)CC[C@@H]2[C@H]3CCC4=CC(=O)C=C[C@]4(C)[C@@H]3[C@@H](O)C[C@@]21C | inactive | inactive
NS(=O)(=O)c1ccc(NC2=CC(=O)c3ccccc3C2=O)cc1 | inactive | inactive
O=c1c(O)c(-c2ccc(O)cc2)oc2cc(O)cc(O)c12 | inactive | inactive
Cc1ccc(C(C)(O)c2nc3ccccc3s2)c(C)c1 (stereo not given) | inactive | inactive
Nc1ncnc2c1nc(Cl)n2[C@@H]1O[C@H](CO)[C@@H](O)[C@@H]1O | inactive | inactive
CN(C)Cc1cccc(N=C(c2ccccc2)c2c(O)[nH]c3cc(C(=O)N(C)C)ccc23)c1 | inactive | inactive
NC1CCC(Nc2nc(Nc3ccc(C(=O)N4CCCCC4)cc3)c3ncn(-c4cccc(F)c4)c3n2)CC1 (stereo not given) | inactive | inactive
O=C(OCC#CCSc1nnc(-c2cccc3ccccc23)o1)c1cc2ccccc2s1 | inactive | inactive
O=C(Nc1cccc(Br)c1)c1cccc(S(=O)(=O)N2CCCCCC2)c1 | inactive | inactive
COc1ncc(-c2ccc3nccc(-c4ccnnc4)c3c2)cc1NS(=O)(=O)c1ccc(F)cc1F | inactive | inactive
C[C@]12CCC3c4ccc(O)cc4CCC3C1CCC2=O (stereo not given in full) | inactive | inactive
